High-throughput results deposited in PubChem by several laboratories.
Ba/F3 V617F tox: reduce viability of Ba/F3 cells dependent on JAK2V617F; Ba/F3 EpoR-JAK2V617F viability, ATP luminescence; inhibition, % at 5.6 µM; 1.1% of 220,000 active;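 active means inhibition above the campaign mean plus 3 SD over all tested compounds, cut at about 24% in these data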;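 further: cytokine-independent growth of Ba/F3 cells driven by EpoR plus mutant JAK2; 0% = DMSO-treated cells and 100% = JAK inhibitor I control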
aSyn UTR inh: MLPCN primary screen, SNCA 5' untranslated region | alpha-synuclein 5'UTR reporter, inhibitor activity | 0.82% of 300,000 active | AID 1813 | inhibition, % (tested at 7.5 µM); in the data active means inhibition above about 60%;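 further: H4 neuroglioblastoma cells stably carrying SNCA 5'UTR luciferase fusion; 0% = DMSO wells and 100% = positive control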
KLF5 inhibitor: kruppel-like factor 5 inhibition. AID 1700. 0.23% of 290,000 active. DLD-1 KLF5 promoter-luciferase reporter, luminescence. inhibition, % at 5 µM;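 active means inhibition above a per-plate limit of that plate's mean compound inhibition plus 3 SD, cut at about 60% in these data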;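 further: 0% = DMSO wells and 100% = LY294002 at 200 µM; higher means less KLF5 promoter-driven luciferase light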
APP 5UTR inh: APP translation inhibition. SH-SY5Y APP 5'UTR-luciferase reporter, luminescence. inhibition, % at 2 µM. 0.82% of 190,000 active;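 active means inhibition above a set limit, derived from the sample mean plus 3 SD, cut at about 45% in these data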
IEC-6 tox: counter-screen for KLF5 inhibitors: cytotoxicity in IEC-6 cells; IEC-6 cytotoxicity, luminescence viability; inhibition, % at 5 µM; 0.78% of 290,000 active; AID 1825; in the data active means inhibition above about 22%;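 further: 0% = plate median of test compound wells and 100% = cytotoxic reference compound wells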
BaF3 tox: reduces parental Ba/F3 cell viability, JAK2V617F counter-screen | CellTiter-Glo ATP luminescence | inhibition, % at 5.6 µM | 1.1% of 220,000 active | AID 1486;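 active means inhibition above a per-campaign cutoff, the mean inhibition of all tested compounds plus 3 SD, cut at about 27% in these data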;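 further: 0% = DMSO wells and 100% = JAK Inhibitor I control wells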
Numbers without * were called inactive; x = not tested or not shown. The list is not random: actives were taken first. Their share in the collection is about 2.2%.

SMILES | Ba/F3 V617F tox | aSyn UTR inh | KLF5 inhibitor | APP 5UTR inh | IEC-6 tox | BaF3 tox
O=C(N/N=C/C(Br)=C\c1ccccc1)c1ccc2nc[nH]c2c1 | 3 | -90 | 31 | 83* | 11 | 2
O=C(COc1ccccc1)N=C1SC2CS(=O)(=O)CC2N1c1ccc(F)cc1F (configuration not stated) | x | 21 | -2 | x | 6 | x
CCC(C)[C@H](NS(=O)(=O)c1ccc(C)cc1)C(=O)N1CCC(C(=O)N[C@@H](Cc2ccccc2)C(=O)O)CC1 (some centres not stated) | x | -9 | 1 | x | -2 | x
O=C(CSc1nc2ccc(Nc3nc(N4CCOCC4)nc(N4CCOCC4)n3)cc2s1)Nc1ccccc1F | x | x | -15 | x | -4 | x
COc1cccc(-c2nc(CS(=O)(=O)CC(=O)Nc3ccc(C(C)=O)cc3)c(C)o2)c1 | x | 5 | -2 | x | -11 | x
c1ccc2c(c1)CSc1ccccc1N2 | x | 104* | x | x | x | x
COc1ccc(-c2cc(C(=O)N3CCCC3)c3ccccc3n2)cc1 | x | -49 | -45 | x | 7 | x
CCN(CC)c1ccc(/C=N/NC(=O)c2ccco2)cc1 | 6 | -39 | -64 | 49* | 9 | 10
Cc1ccc(NC(=O)C2CCN(S(C)(=O)=O)CC2)c(C)c1 | x | 0 | -36 | x | -8 | x
O=C(N/N=C/c1ccc2c(c1)OCO2)c1cc(-c2ccccc2Cl)nc2ccccc12 | 3 | 22 | -11 | 5 | 5 | 6
CCOC(=O)c1cc2c(ccn2-c2ccc(F)cc2)n1CC(=O)NC(C)(C)C | 5 | -6 | 11 | -3 | 9 | 90*
c1ccc(CCCCNCC2COc3ccccc3O2)cc1 (configuration not stated) | -1 | 9 | 5 | -20 | -3 | 6
COc1ccccc1-n1c(-c2ccccc2)c[n+]2c1CCc1ccccc1-2 | 101* | 6 | 20 | 13 | 24* | 79*
O=C(Nc1ccc(N2CCN(C(=O)c3cccs3)CC2)cc1)c1cccc(F)c1 | x | -7 | -1 | x | 5 | x
Fc1ccccc1Nc1nc2ccccc2o1 | x | -42 | -49 | x | 2 | x
c1ccc(C[n+]2cccc3c4ccccc4ccc32)cc1 | 97* | -17 | 6 | 2 | 3 | 79*
C/C(=N\Nc1nc2ccccc2[nH]1)c1cc2ccccc2o1 | -1 | -138 | -6 | -106 | 10 | 2
COc1ccc(C=O)cc1CSc1ncccc1C(=O)O | x | 1 | -32 | x | -2 | x
Cc1ccc(S(=O)(=O)NCCCN2CCOCC2)c(C)c1 | 1 | -18 | -17 | 0 | -1 | 3
COc1ccc(Cn2c(C3CCCCC3)nc3c(c(=O)c4ccccc4n3C)c2=O)cc1 | 0 | 32 | -4 | x | 5 | -1
CCn1c(C)[n+](CC)c2ccc(C(=O)N(C)c3ccccc3)cc21 | 4 | 8 | -14 | 16 | 6 | 4
Cc1cc(C)c(NC(=O)CCN2C(=O)c3ccccc3S2(=O)=O)c(C)c1 | x | -7 | x | x | x | x
C#CC[N+](C)(C)CCCCCCCCC | 82* | 65* | -10 | -9 | -9 | 62*
COc1ccc(C(=O)Nc2c(N)nc(SCC(=O)c3ccccc3)[nH]c2=O)cc1 | x | 8 | 14 | x | 6 | x
CCCCNC(=O)Cn1c(=O)c2c(ncn2CCC(C)C)n(Cc2ccccc2)c1=O | x | 18 | -15 | x | 2 | x
COc1cc(C(=O)Oc2c(CN3CCOCC3)cc(Cl)c3cccnc23)cc(OC)c1OC | -1 | 78* | 0 | 39 | 6 | 0
CCOC(=O)N1CCN(C(=O)C2CC(=O)N(c3ccc(C)cc3)C2)CC1 (configuration not stated) | x | 17 | x | x | x | x
O=C(O)c1ccc(C2Nc3ccccc3C(=O)N2Cc2ccccc2)cc1 (configuration not stated) | x | -10 | 18 | x | 1 | x
CN(C)c1nc(-c2ccccn2)nnc1-c1ccccc1 | 4 | 79* | 22 | 30 | 12 | 7
CC1CCC(C(C)C)C(OC(=O)Cn2c(-c3ccc(F)cc3)[n+](C)c3ccccc32)C1 (configuration not stated) | 98* | x | -9 | -3 | 5 | 82*
